Assay outcomes from PubChem.
ATXN viability – cell viability loss in ATXN counter-screen; AID 651635; Potency, µM (highest dose often 56.7 µM), most hits filed as cytotoxic; hit rate 0.49% among 400,000; S2 cells (HEK-293 line with an ATXN2-luciferase reporter) viability, CellTiter-Fluor protease fluorescence, 24 h; also: potency is read from the fitted curve at half-maximal effect; nearly all actives have a fitted effect of over 40% in size
LDHA inh – LDHA (human) enzyme inhibition. P00338. purified LDHA, NADH/diaphorase-resazurin fluorescence; active compounds read low. activity change, % (values are at about 110 or 230 µM). hit rate 0.15% among 480,000. AID 1347041; in the data active = activity change below about -30%; inconclusive = mostly about -25% to -30%;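 also: plate controls were DMSO wells for no effect and wells without enzyme for full effect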
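LDH5 2 nM; NADH 0.06 mM, pyruvate 0.2 mM; 200 mM Tris pH 7.4, EDTA, Tween-20; 5 min RT. Detection: diaphorase 0.133 mg/mL + resazurin 37 µM, fluorescence ex540/em590 at 0 and 20 min; normalized to enzyme-free and DMSO wells.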
IDH1 R132H inh – human IDH1 R132H inhibition | IDH1-R132H enzyme, NADPH consumption, diaphorase/resazurin fluorescence | O75874 | Potency, µM (top dose mostly 76.6 µM), for the others: top-dose activity change, negative = inhibition, most hits filed as inhibitors | hit rate 0.093% among 390,000; also: potency is read from the fitted curve at half-maximal effect; % is scaled to controls: 0 for no effect and ±100 for the full control effect; nearly all actives have a fitted effect of over 65% in size
Target sequence (O75874 whole entry R132H, stated change not applied): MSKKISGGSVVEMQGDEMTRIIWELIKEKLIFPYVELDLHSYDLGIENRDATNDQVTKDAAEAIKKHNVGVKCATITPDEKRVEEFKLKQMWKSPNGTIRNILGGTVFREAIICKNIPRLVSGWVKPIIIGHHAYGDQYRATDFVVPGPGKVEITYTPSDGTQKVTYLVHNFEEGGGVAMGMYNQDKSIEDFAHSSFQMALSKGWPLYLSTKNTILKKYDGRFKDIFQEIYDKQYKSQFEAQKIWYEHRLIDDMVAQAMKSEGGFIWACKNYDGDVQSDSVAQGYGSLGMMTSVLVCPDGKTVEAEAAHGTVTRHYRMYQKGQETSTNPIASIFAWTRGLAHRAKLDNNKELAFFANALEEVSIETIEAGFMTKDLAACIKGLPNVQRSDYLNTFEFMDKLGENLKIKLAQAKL
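IDH1-R132H (0.5 ug/mL) preincubated 30 min with compound, then NADPH (0.016 mM) and alpha-KG (2 mM) added; 80 min at RT, pH 7.5. Remaining NADPH coupled via diaphorase/resazurin to fluorescence (540/590 nm); concentration-response curves normalized to no-enzyme control.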
TGFb inhibitor – blocks TGF-b signaling. HepG2 CAGA-GFP TGF-b/SMAD3 reporter, GFP fluorescence, 18 h; TGF-beta stimulated, 500 pg/mL final. Potency, µM (doses to about 46.1 µM), for the others: at the highest dose activity, negative = inhibition, hits mostly inhibitors. hit rate 1.2% among 410,000. AID 588855; also: potency is read from the fitted curve at half-maximal effect; % is scaled to controls: 0 for no effect and ±100 for the full control effect; nearly all actives have a fitted effect of over 65% in size
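Cell-based qHTS in HEPG2 carrying a CAGA-GFP Smad reporter; compounds added before 500 pg/mL final TGF-beta, 18 h incubation at 37 degrees C, GFP fluorescence quantified per cell by imaging cytometry.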
ATXN2 expr inh – ATXN2 expression inhibition; HEK-293 ATXN2-luciferase reporter, luminescence, 24 h; Potency, µM (top dose mostly 57 µM), without a hit: at the highest dose activity change, negative = inhibition, most hits filed as inhibitors; hit rate 0.72% among 360,000; AID 1745845; also: potency is read from the fitted curve at half-maximal effect; % is scaled to controls: 0 for no effect and ±100 for the full control effect; nearly all actives have a fitted effect of over 55% in size
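ATXN2-luciferase reporter cells (luciferase flanked by upstream and downstream ATXN2 gene portions) were treated 24 h at 37 °C with compounds at up to 57 uM. SteadyGlo luminescence gave expression; GF-AFC fluorescence gave viability.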
HepG2 tox-1 – counter-screen for TGF-b inhibitors: cytotoxicity in HepG2 cells. HepG2 CAGA-GFP viability, ATP luminescence, 18 h. Potency, µM (series often up to 46.1 µM), for inactives: at the top dose activity change, negative = cytotoxicity, most hits filed as cytotoxic. hit rate 0.76% among 410,000; also: potency is read from the fitted curve at half-maximal effect
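CellTiter-Glo luminescence gave cytotoxicity after 18 hours at 37 degrees C. The cells were HepG2 CAGA-GFP in 1% FBS DMEM, stimulated with 500 pg/mL TGF-beta after compound addition. %Activity was normalised to no-cell wells (complete cell-killing) and DMSO (no toxicity), and curves were fitted and classified.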
TGFb confirm – TGF-b pathway inhibition, cherry-pick retest; shares compounds with TGFb inhibitor; HepG2 CAGA-GFP TGF-b reporter, GFP fluorescence, 18 h; cells stimulated with TGF-beta, 500 pg/mL; Potency, µM (series often up to 46.1 µM), for inactives: top-dose activity, negative = inhibition, most hits filed as inhibitors; hit rate 63% among 1,600; AID 720534; also: potency is read from the fitted curve at half-maximal effect; % is scaled to controls: 0 for no effect and ±100 for the full control effect; nearly all actives have a fitted effect of over 65% in size
HepG2 tox-2 – HepG2 cytotoxicity, TGF-b inhibitor counterscreen. shares compounds with TGFb inhibitor. HepG2 CAGA-GFP viability, ATP luminescence, 18 h; cells stimulated with TGF-beta, 500 pg/mL. Potency, µM (series often up to 46.1 µM), inactives show top-dose activity, negative = cytotoxicity, usual class: inhibitors. hit rate 27% among 1,600. AID 720535; also: potency is read from the fitted curve at half-maximal effect; % is scaled to controls: 0 for no effect and ±100 for the full control effect; nearly all actives have a fitted effect of over 70% in size
CCL64 TGFb inh – orthogonal confirmation of TGF-b inhibitors in CCL64 cells | shares compounds with TGFb inhibitor | CCL64 CAGA-GFP reporter, TGF-b stimulated, GFP fluorescence, 18 h | Potency, µM (highest dose often 46.1 µM), inactives show top-dose activity, negative = inhibition, usual class: inhibitors | hit rate 41% among 1,600 | AID 720536; also: potency is read from the fitted curve at half-maximal effect; nearly all actives have a fitted effect of over 65% in size
COP TGFb inh – blocks TGF-b signaling in HepG2 COP reporter. shares compounds with TGFb inhibitor. HepG2 COP-GFP TGF-b reporter, GFP fluorescence, 18 h; cells stimulated by added recombinant TGF-beta. Potency, µM (titrated, usually from 46.1 µM), without a hit: at the highest dose activity, negative = inhibition, actives largely listed as inhibitors. hit rate 3% among 1,600; also: potency is read from the fitted curve at half-maximal effect; nearly all actives have a fitted effect of over 70% in size
Numbers without * were called inactive; i = inactive; ? = inconclusive; · = no result shown; [ ] = remark or other dose. Most compounds without a hit are left out; they make up all but 2.2% or so of the library. Unless noted, calls follow the shape of the dose curve; as a rule, active = well fitted curve in the direction sought with a large enough effect; inconclusive = small, poorly fitted or top-dose-only effect, or another doubt; inactive = no such curve, though single readings can be large; an effect the other way counts as inactive or inconclusive.

SMILES	ATXN viability	LDHA inh	IDH1 R132H inh	TGFb inhibitor	ATXN2 expr inh	HepG2 tox-1	TGFb confirm	HepG2 tox-2	CCL64 TGFb inh	COP TGFb inh
COc1ccc(S(=O)(=O)Nc2ccccc2C(=O)Nc2nc(-c3ccc(F)cc3)cs2)cc1OC	i	-15	-9%	7.1µM*	?	-38%	10µM*	?	8.2µM*	48%
CCCOc1ccc(F)cc1-c1cc(C(=O)Nc2ccc(C)c(NS(C)(=O)=O)c2)[nH]n1	i	-7	·	18µM*	0%	-30%	?	?	23µM*	50%
Nc1cc2nn(-c3ccccc3)nc2cc1Cl	i	5	12%	2.2µM*	63%[11.3 µM]	-45%	3.3µM*	1.8µM*	16%	69%
CCOC(=O)CNC(=O)CSc1nnc(Cn2c(=O)sc3ccccc32)n1-c1ccccc1C	i	2	2%	?	2%	-29%	?	-5%	4%	1%
Cc1nn(-c2ccccc2)c(C)c1NC(=O)COC(=O)CC(C)c1ccccc1 (configuration not stated)	i	0	-3%	0%	?	13%	·	·	·	·
COc1ccc(-c2[nH]c(-c3cc(OC)c4c(c3)OCO4)nc2-c2ccccc2)cc1	i	0	1%	?	-18%	4%	13µM*	?	?	36%
O=C(Nc1ccc(S(=O)(=O)NC2=NCCCCC2)cc1)c1ccc([N+](=O)[O-])s1	i	-2	1%	7.1µM*	?	-105%	12µM*	?	21µM*	27%
O=C(c1[nH]nc2c1CCc1ccccc1-2)N1CCN(Cc2ccc3c(c2)OCO3)CC1	i	0	0%	11µM*	-33%	-20%	12µM*	?	?	52%
CCC(=O)N1CCc2cc(Br)cc(S(=O)(=O)CCC(=O)NCc3ccc(Cl)cc3)c21	i	-1	16%	-22%	-16%	-20%	·	·	·	·
Fc1cccc(CCN2CCNC[C@@H]2c2ccccc2)c1	i	-3	1%	1%	-4%	-9%	·	·	·	·
CCCN(CCC)Cc1c(C(=O)N/N=C/C(C)=C\c2ccco2)nnn1-c1nonc1N	·	13	12%	7.9µM*	?	-15%	5.2µM*	?	?	26%
Nc1ccc(C(=O)N/N=C/c2cn(Cc3ccccc3F)c3ccccc23)cc1	i	-1	-11%	0%	-26%	-16%	·	·	·	·
